PubChem BioAssay AID1490 (National Center for Advancing Translational Sciences (NCATS), 2009)
Out of some 310,000 compounds screened, about 11,000 (3.5%) were called active. About 4% were inconclusive and are not listed. This is one part of a sample in which actives are shown more often than they occur. The call rests on the fitted dose curve; in most records, active means well fitted inhibition curve with a large enough effect; inconclusive means small, poorly fitted or top-dose-only effect, or another doubt; inactive means no such curve, though single readings can be large or run the other way.

target: 4'-phosphopantetheinyl transferase ffp (Bacillus subtilis) (UniProt Q9F4F7); test: qHTS Assay for Inhibitors of Bacillus subtilis Sfp phosphopantetheinyl transferase (PPTase); details: Biochemical Sfp PPTase activity;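 further: the enzyme is Sfp with the accession as filed and its product quenches rhodamine fluorescence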;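 on largest response in the series, negative = inhibition: 0% = enzyme reaction without inhibitor and -100% = no enzyme wells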
Outline: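 Buffer: 50 mM Hepes-Na pH 7.6, 10 mM MgCl2, 0.01% Nonidet P-40, 0.01% BSA. Enzyme 15 nM, pre-exposed to compound 15 min; substrates then added and fluorescence change tracked over 30 min.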
Potency means the concentration at half of the fitted maximal effect.

| Structure (SMILES) | largest response in the series, negative = inhibition | Potency |
| --- | --- | --- |
| CC(OC(=O)c1ccccc1N1C(=O)C2C3CCC(C3)C2C1=O)C(=O)c1ccccc1 (stereo unspecified) | 11.3% (inactive) | – |
| O=C(CCCC(=O)N1CCN(c2cccc(Cl)c2)CC1)c1ccccc1 | -3.1% (inactive) | – |
| CCOc1ccc(S(=O)(=O)NCCCn2ccnc2)cc1NC(C)=O | 13.6% (inactive) | – |
| CC1CCN(C(=S)c2cccc(O)c2)CC1 | – | 25.1 µM (active) |
| Cc1ccc(C)c(C(C)NC(=O)C2CCCO2)c1 (stereo unspecified) | 24.3% (inactive) | – |
| CN(C)/C=C1/C(=O)Nc2ccccc21 | -6.73% (inactive) | – |
| CCc1ccc(NC(=O)N2CCN(c3ccccc3)CC2)cc1 | 3.63% (inactive) | – |
| CCCN1CCN(C(=O)CCCNC(=O)c2ccc(Cl)cc2)CC1 | 8.54% (inactive) | – |
| Cc1cc(C)cc(NC(=S)NCCCN2CCOCC2)c1 | 3.01% (inactive) | – |
| Cc1ccc(NC(=S)NC(=O)/C=C/c2ccc(Cl)cc2)cc1 | -9.72% (inactive) | – |
| COc1ncnc2c1N=C1CC(C)(C)CC(N)=C1S2 | – | 44.7 µM (active) |
| CCOC(OCC)OCC | -10.1% (inactive) | – |
| S=c1[nH]nc(-c2ccco2)n1/N=C/c1ccccc1 | -17.1% (inactive) | – |
| COc1ccc2c(C)cc3nnnn3c2c1 | 7.5% (inactive) | – |
| CCS(=O)(=O)Nc1ccc(C(=O)NCCSc2ccccc2)cc1 | 22% (inactive) | – |
| Cn1c(CCN2CCCC2)nc2cc(NS(=O)(=O)c3ccccc3)ccc21 | 1.01% (inactive) | – |
| COC(=O)C1=CN(c2ccc(F)c(F)c2)C=C(C(=O)OC)C1c1ccc([N+](=O)[O-])cc1 | -0.236% (inactive) | – |
| Oc1ccc(-c2[nH]ncc2-c2nc3ccccc3s2)c(O)c1 | 2.93% (inactive) | – |
| COc1cccc(/C(C)=N/Nc2ncc(Cl)cc2Cl)c1 | – | 56.2 µM (active) |
| CCCCc1nnc(NC(=O)CS(=O)(=O)Cc2ccccc2)s1 | 8.57% (inactive) | – |
| CC1(C)Cc2c(sc(NC(=O)C(=O)NCC3CCCO3)c2C(=O)O)CO1 (stereo unspecified) | 8.68% (inactive) | – |
| O=c1[nH]c(SCc2ccccc2)nnc1-c1ccccc1 | 15.9% (inactive) | – |
| Cc1cc(C(F)(F)F)nc(SCC(=O)Nc2nccs2)n1 | -13.1% (inactive) | – |
| Cc1ccc(NC(=O)/C(=C\c2ccccc2)NC(=O)c2ccco2)cc1 | 12.3% (inactive) | – |
| Cc1nc(C)c(-c2csc(NCCc3ccccc3)n2)s1 | – | 50.1 µM (active) |
| Cc1ccc(C(=O)c2c(NC(=O)c3ccccc3)sc(C)c2C)cc1 | – | 28.2 µM (active) |
